Bioassay records deposited in PubChem by National Center for Advancing Translational Sciences (NCATS).
FLuc modulator – qHTS profiling assay for firefly luciferase inhibitor/activator using purifed enzyme and Km concentrations of substrates (counterscreen for miR-21 project). Luciferin 4-monooxygenase (Photinus pyralis), P08659. purified FLuc, Km substrates, luminescence inhibition. Potency, µM (series often up to 57.5 µM), hits mostly inhibitors. actives 6.9% (n = 360,000); also: nearly all actives have a fitted effect of over 55% in size
Target sequence (P08659 whole entry, looked up): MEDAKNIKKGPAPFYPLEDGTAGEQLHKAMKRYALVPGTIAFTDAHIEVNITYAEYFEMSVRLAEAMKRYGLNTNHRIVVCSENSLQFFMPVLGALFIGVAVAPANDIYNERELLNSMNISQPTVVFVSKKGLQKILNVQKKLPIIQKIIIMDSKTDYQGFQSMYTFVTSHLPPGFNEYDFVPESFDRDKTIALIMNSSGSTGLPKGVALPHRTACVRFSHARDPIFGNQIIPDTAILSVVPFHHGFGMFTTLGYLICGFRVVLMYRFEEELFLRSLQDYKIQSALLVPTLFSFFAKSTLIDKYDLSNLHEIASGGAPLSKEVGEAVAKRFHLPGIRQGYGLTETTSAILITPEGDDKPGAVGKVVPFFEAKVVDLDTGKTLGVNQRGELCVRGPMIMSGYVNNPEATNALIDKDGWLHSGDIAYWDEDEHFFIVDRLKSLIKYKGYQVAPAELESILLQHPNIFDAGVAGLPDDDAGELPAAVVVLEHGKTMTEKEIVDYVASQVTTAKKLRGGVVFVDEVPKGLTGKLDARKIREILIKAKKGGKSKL
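Biochemical qHTS of compounds, final roughly 60 µM downward over six points, against 10 nM purified firefly luciferase using Km concentrations of substrates (10 uM D-luciferin, 10 uM ATP) in Tris acetate pH 7.5 buffer; luminescence output.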
Rab9 prom act – qHTS Assay for Rab9 Promoter Activators; Huh7 Rab9 promoter-luciferase reporter, luminescence, 24 h; Potency, µM (titrated, usually from 9.22 µM), actives largely listed as activators; actives 2.8% (n = 320,000); AID 485297, 2010; also: nearly all actives have a fitted effect of over 60% in size
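Luciferase signal after 10 min detection reagent at ambient indicates Rab9 promoter upregulation; stably transfected Huh7 cells were treated 24 h with compound in DMSO at 37 °C, 5% CO2.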
KinaseGlo FLuc – Counterscreen for Luciferase (Kinase-Glo TM) Inhibition | Potency, µM (titrated, usually from 38.3 µM), hits mostly inhibitors | Luciferin 4-monooxygenase (Photuris pensylvanica), Q27757 | actives 0.28% (n = 200,000) | Kinase-Glo luciferase, ATP luminescence, 8 min; also: nearly all actives have a fitted effect of over 60% in size
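Compound is pinned into ATP-containing buffer (10 uM ATP, imidazole pH 7.2, 7 mM MgCl2). Kinase-Glo luciferase reagent is then added. Light output is recorded following an 8-min room-temperature incubation.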
NPC1 prom act – qHTS Assay for NPC1 Promoter Activators; AID 485313, 2010; Huh7 NPC1 promoter luciferase reporter, 24 h; actives 2.4% (n = 320,000); Potency, µM (top dose mostly 9.22 µM), actives largely listed as activators; also: nearly all actives have a fitted effect of over 60% in size
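Stably transfected Huh7 (NPC1 promoter→luciferase), 1500 cells/well in Opti-MEM + 10% FBS, 2 h settle, then compound 24 h at 37 °C. Luminescence after 10 min with Amplite reagent.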
SMN2 splice up – qHTS Assay for Enhancers of SMN2 Splice Variant Expression | HEK293 SMN2-luciferase splicing reporter, luminescence, 30-36 h | Potency, µM (highest dose often 46.1 µM), actives largely listed as activators | actives 2.8% (n = 210,000) | AID 1458, 2008; also: nearly all actives have a fitted effect of over 55% in size
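HEK293 cells carry an SMN2 […]–luciferase reporter in which exon 7 inclusion puts luciferase in frame. Cells were plated 10-12 h before compound addition, then incubated 30-36 h at 37C. ONE-Glo luminescence was read; sodium butyrate at 4.5 mM final served as control.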
ELG1 genotox – qHTS screen for small molecules that induce genotoxicity in human embryonic kidney (HEK293T) cells expressing luciferase-tagged ELG1; Potency, µM (top dose mostly 46 µM), hits mostly activators; actives 1.3% (n = 330,000); HEK293T ELG1-luciferase reporter, luminescence, 16 h; also: nearly all actives have a fitted effect of over 60% in size
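Cells (2,000/well) expressing the ELG1-luciferase fusion are dosed by pin tool and kept 16 hr at 37 °C, 5% CO2. Signal comes from ONE-Glo luciferase reagent after 30 min at room temperature.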
A number is an active result; - = inactive; ? = inconclusive; . = not tested or not shown; [ ] = dose if it differs, or a comment. Only some compounds are listed: those with a hit (about 7.4% of all), similar ones and a draw of the others. Calls follow the shape of the dose curve; as a rule, active = well fitted curve in the direction sought with a large enough effect; inconclusive = small, poorly fitted or top-dose-only effect, or another doubt; inactive = no such curve, though single readings can be large; an effect the other way counts as inactive or inconclusive.

SMILES	FLuc modulator	Rab9 prom act	KinaseGlo FLuc	NPC1 prom act	SMN2 splice up	ELG1 genotox
COc1ccc(CCN2C(=NC(=O)CC(C)C)SC3CS(=O)(=O)CC32)cc1 (stereo not given)	-	-	-	-	-	-
Cc1ccc(C(c2sc3nc(-c4ccco4)nn3c2O)N2CCOCC2)cc1 (stereo not given)	-	.	.	.	.	.
CCc1ccc(NC(=O)CSc2ccc3nnc(CCNS(=O)(=O)c4ccc(OC)cc4)n3n2)cc1	-	.	.	.	.	.
Cc1nc2nc(-c3ccccc3)cc(=O)n2[nH]1	7.6µM	-	-	-	?	?
CCOC(=O)c1sc(NC(=O)c2cccnc2)nc1C	15µM	-	-	-	-	?
CC(=O)Nc1cccc(NC(=O)c2ccc3[nH]c(C)c(C)c3c2)c1	11µM	-	.	-	.	-
CC(=O)c1ccc(NC(=O)CSc2nc(N3CCOCC3)nc(N3CCOCC3)n2)cc1	-	-	.	-	.	18.3µM
O=c1c2ccccc2nc(-c2ccc(Cl)cc2)n1CCCOc1ccccc1F	-	.	.	.	-	.
CN(C)S(=O)(=O)c1cccc(C(=O)Nc2ccc(N3CCOCC3)cc2)c1	?	-	.	-	.	-
CC(C)c1nn2c(=O)cc(COC(=O)C3CCCCC3)nc2s1	24µM	.	.	.	.	.
COc1ccc(Cn2ccnc2SCC(=O)Nc2ccc(C)cc2C)cc1	-	.	.	.	.	.
O=[N+]([O-])c1cccc(-c2nc3ccc([N+](=O)[O-])cc3[nH]2)c1	?	4µM	?	-	-	-
Nc1ccccc1SC1CC(=O)N(c2ccc(Cl)c(Cl)c2)C1=O (stereo not given)	-	-	.	-	.	-
CCn1cc(C(=O)NCCCN2CCC(C)CC2)c(=O)c2cc(S(=O)(=O)N3CCCC3)ccc21	-	-	-	-	-	-
Cc1ccc(-c2cc(C(=O)Nc3c(C#N)cnn3C)no2)cc1	6.7µM	-	-	-	?	-
Cc1ccc(CCNC(=O)CN2C(=O)COc3ccc(S(=O)(=O)N4CCCCCC4)cc32)cc1	-	.	.	.	.	.
Cc1ccc2c(c1)sc1ncc(NC(=O)c3ccc(F)cc3)c(=O)n12	-	-	-	-	-	-
COc1cc(C(=O)Nc2nc(-c3cccs3)cs2)cc(OC)c1OC	-	-	-	-	?	-
c1ccc2c3n(nc2c1)CCCO3	-	-	.	-	.	-
CCOC(=O)c1c(C)[nH]c(CCC(=O)NCc2cc(Br)ccc2OC)c1C	-	.	.	.	.	.
CCOC(=O)c1ccc(OCC2c3cc(OC)c(OC)cc3CCN2C(=O)Cc2ccc(OC)c(OC)c2)cc1 (stereo not given)	-	.	.	.	.	.
O=C(Nc1ccc(C(=O)c2ccc(C(=O)O)c(C(=O)O)c2)cc1)c1ccccc1	11µM	-	.	-	.	-
CCOc1ccc(NC(=NCc2ccc3c(c2)OCO3)SC2CC(=O)N(c3ccc(OCC)cc3)C2=O)cc1 (stereo not given)	-	?	-	?	22µM	?
O=C(Cc1ccccc1)NC1CC(=O)N(c2ccccc2)C1 (stereo not given)	-	.	.	.	.	.
CCCCc1c(C)nc2cc(-c3ccco3)[nH]n2c1=O	12µM	?	.	?	.	?
SMILES	FLuc modulator	Rab9 prom act	KinaseGlo FLuc	NPC1 prom act	SMN2 splice up	ELG1 genotox
COc1cccc(CNC(=O)C2CCN(C(=O)N3CCOc4ccc(Cl)cc43)CC2)c1OC	-	.	.	.	.	.
CC(=O)Oc1ccc(/C=C/c2nc3ccccc3c(=O)o2)cc1	0.43µM	?	.	?	.	-
C#CCSc1nnc(-c2ccc([N+](=O)[O-])cc2)o1	?	3.2µM	-	-	-	-
COc1ccc(NC(=O)COC(=O)C2CCC2)cc1Cl	-	-	.	-	.	-
O=C(NNC(=O)c1cccc2ccccc12)c1ccc(-c2ccccc2)cc1	-	-	-	-	-	-
COc1ccc(OC)c(NC(=O)c2ccc(Cl)cc2)c1	?	-	-	-	-	-
O=C(CCCCCn1c(=O)c2sccc2n(Cc2ccc(Cl)cc2)c1=O)NCc1ccc2c(c1)OCO2	-	.	.	.	-	.
C[C@]1(c2ccccc2)O[C@@H]2C[C@@H]3[C@@H]4CCC5=CC(=O)C=C[C@@]5(C)[C@]4(F)[C@H](O)C[C@]3(C)[C@@]2(C(=O)CO)O1	.	.	-[7.66 µM]	.	-[9.22 µM]	.
CC(=O)N(c1nnc(-c2ccc(C)cc2)s1)C1CCCC1	13µM	?	.	-	.	?
COc1ccc(NC(=O)c2oc3ccccc3c2NC(=O)C2CCCO2)cc1OC (stereo not given)	?	?	-	-	?	-
O=C(CSc1ccccc1)N1CCc2ccccc21	6.7µM	3.5µM	-	3.5µM	18µM	?
CCN(CC)CCN(C(=O)c1cc2c(ccc3ccccc32)oc1=O)c1nc2cc3c(cc2s1)OCCO3	-	-	.	-	.	18µM
CN(C)S(=O)(=O)c1ccc2c(c1)/C(=C/c1cc3c([nH]1)CCCC3)C(=O)N2	-	?	-	?	11µM	?
C#CCOc1c(Br)cc(C2C(C(=O)OC)=C(C)NC3=C2C(=O)c2ccccc23)cc1OCC (stereo not given)	-	.	.	.	-	.
O=C(COC(=O)c1ccc(Br)o1)Nc1ncc([N+](=O)[O-])s1	16.9µM	-	.	-	.	-
Nc1nc(-c2ccc3c(c2)CCCC3)c(CC(=O)O)s1	24µM	-	.	-	.	-
COc1ccc(Cn2c(=O)c3ccccc3n3c(-c4ccc(C)cc4)nnc23)cc1	-	.	.	.	.	.
CC(=O)NCCN=C(C)c1sc2ccccc2c1O	?	?	-	?	?	-
COc1ccc(C(=O)CN2C(=O)N(c3ccc(C(C)=O)cc3)S(=O)(=O)c3ccccc32)cc1	-	.	.	.	.	.
O=C(OCc1nc2ccccc2s1)c1ccc(Br)o1	?	-	-	-	-	-
COc1ccc(/C=C/C(=O)c2cc(Cl)cc(Cl)c2O)c(OC)c1	?	-	.	-	.	-
CCc1ccc2oc(C(=O)NCc3ccc(S(N)(=O)=O)cc3)c(C)c2c1	-	-	-	-	-	?
CCc1cccc(CC)c1NC(=O)c1cc(S(=O)(=O)N2CCc3ccccc32)cn1C	-	.	.	.	.	.
Cc1cc(C)n(-c2nnc(NCc3ccc(Cl)cc3)nn2)n1	-	-	-	-	-	-
COc1ccc(-c2cn3cc(Cl)ccc3n2)cc1OC	7.6µM	?	-	-	11µM	?
SMILES	FLuc modulator	Rab9 prom act	KinaseGlo FLuc	NPC1 prom act	SMN2 splice up	ELG1 genotox
O=C(Nc1nc2c(s1)C(=O)CCC2)c1ccccc1	2.7µM	0.71µM	?	1.1µM	1.6µM	?
CCn1c(C)c(/C=N/Nc2nc3ccccc3s2)c2ccccc21	13µM	-	-	?	-	-
CCCNc1ccc(S(=O)(=O)N(CC)CC)cn1	-	-	-	-	5.6µM	-
O=C(c1cc(-c2ccc(Cl)c(Cl)c2)on1)N1CCCCC1	4.26µM	1µM	-	2.82µM	22.4µM	?
Cc1ccn2c(Nc3ccccc3)c(-c3c[nH]c4ccccc34)nc2c1	-	.	.	.	11µM	.
CCOCC(=O)Nc1nc2ccc(OCC)cc2s1	8.5µM	1.3µM	-	2.5µM	11µM	8.2µM
NC(=O)c1ccsc1NC(=O)C1CCCN1S(=O)(=O)c1ccc(Cl)cc1 (stereo not given)	-	-	-	-	-	-
CSc1nnc(NC(=O)C23CC4CC(CC(C4)C2)C3)s1	24µM	?	.	?	.	-[9.26 µM]
O=c1cc(-c2ccc(O)cc2)oc2ccc(O)cc12	12µM	3.55µM	-	?	?	-
O=C1Nc2ccccc2S/C1=C/NCc1ccccc1Cl	19µM	-	-	-	-	-
